LGR2 antag – inhibitors of bursicon-induced Drosophila LGR2 receptor cAMP signaling; 0.35% of 380,000 active; inhibition, % at 9.99 µM; HEK293 LGR2, CRE-luciferase, bursicon-stimulated, 4 h;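 active = drop in luminescence signal, shown as inhibition above about 50% in the replicate tests, limit read from the data, passing the limit was not always enough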;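 note: agonist challenge used bursicon conditioned medium at about half maximal strength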
Mdm2 MdmX PPI – disrupts the human Mdm2-MdmX interaction; inhibition, % at 8 µM; SaOS-2 split-luciferase Mdm2/MdmX complementation, luminescence; 3% of 330,000 active;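 active = inhibition of at least 50% at 8 µM in the primary screen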
KKLEB cytotox – counter-screen for CF NF-kB inhibitors: cytotoxicity | KKLEB CF airway cells viability, ATPlite luminescence, overnight; stronger effect = lower value; cells stimulated with P. aeruginosa culture filtrate | activity change (cytotoxicity), % at 5 µM | 0.36% of 360,000 active | AID 602141;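 active = corrected activity change at or below -50% at 5 µM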
Peg3 prom inh-1 – reduces Peg3 promoter-driven luciferase expression in HeLa | AID 588405 | 1.7% of 360,000 active | HeLa PEG-Prom luciferase reporter, luminescence, overnight | inhibition, % at 20 µM;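 active = inhibition of at least 50% at 20 µM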
HSP90 inh – HSP90 refolding inhibition in rabbit reticulocyte lysate; AID 1789; 0.91% of 290,000 active; luciferase refolding luminescence, 3 h; inhibition, % at 5.6 µM;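 active = inhibition above the screen-wide mean plus 3 SD, computed separately per campaign, cut at about 16% in these data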;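 note: 0% = DMSO wells and 100% = 60 µM geldanamycin wells; inhibitors lower the luminescence because luciferase stays unfolded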
CF NFkB inh – inhibitors of cystic fibrosis induced NF-kB | inhibition, % at 5 µM | KKLEB NF-kB-GFP reporter, PAF-induced, GFP fluorescence overnight | AID 588850 | 0.86% of 360,000 active;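 active = at least 50% inhibition at 5 µM, scaled per plate between neutral and stimulator controls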;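 note: PAF is a Pseudomonas aeruginosa culture filtrate used as stimulus; plate controls were PAF-stimulated DMSO wells for no effect and unstimulated DMSO wells for full effect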
Peg3 prom inh-2 – confirmation of Peg3 promoter inhibitors; shares compounds with Peg3 prom inh-1; HeLa PEG-Prom luciferase reporter, luminescence, overnight; inhibition, % at 20 µM; 84% of 1,300 active; AID 602417;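 active = at 20 µM dose, 40% or more inhibition averaged across four replicates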
* = called active by the depositor; / = not tested or not shown. Only some compounds are listed: those with a hit (about 3.6% of all), similar ones and a draw of the others.

SMILES	LGR2 antag	Mdm2 MdmX PPI	KKLEB cytotox	Peg3 prom inh-1	HSP90 inh	CF NFkB inh	Peg3 prom inh-2
C/C(=N\NC(=O)c1cc(-c2cccc(OC(C)C)c2)nc2ccccc12)c1cccnc1	-43.5	21.7	-15.7	-132.8	14.0	3.2	/
Cc1ccc2nc(NC(=O)CSCC(=O)OCC(=O)c3ccc(Br)cc3)sc2c1	/	30.6	-0.2	51.6*	49.9*	12.6	65.1*
Clc1ccc(Cl)c(OCCCCNCc2ccccc2)c1	-8.6	29.9	-3.1	23.8	-0.1	20.6	/
CN(C)C/C=C/C(O)(c1ccccc1)c1ccccc1	0.1	16.2	11.5	10.0	-1.2	-5.1	/
COc1cc(C(=O)N/N=C(\c2ccccc2)c2ccccn2)cc(OC)c1OC	43.2	46.5	1.8	107.0*	2.0	15.8	80.7*
Cc1ccc2nc(-c3cccc(NC(=O)c4ccc5c(c4)OCCO5)c3)oc2c1	-43.0	-11.5	17.2	-153.9	0.2	-38.1	/
COc1ccc(-c2nc3c(C(=O)NCCN(C)C)cccc3c3ccccc23)cc1	/	/	-0.9	95.4*	/	-125.6	98.8*
O=C(NC1CCCCC1)[C@H]1[C@H](CO)[C@H]2Cn3c(cccc3=O)[C@H]2N1CC1CCCC1	12.9	/	/	/	/	/	/
c1ccc(CN=C(NCc2ccccc2)NCc2ccccc2)cc1	15.8	/	-6.6	89.8*	/	2.1	88.4*
c1ccc(-c2nc(-c3ccccn3)nc(-c3ccccn3)n2)nc1	2.7	14.3	-15.3	25.0	-0.9	-7.8	/
O=C(c1ccc(Cl)cc1Cl)N1CCOCC1	-0.9	/	5.1	4.8	/	10.8	/
COc1ccc(NC(=O)N(C)C[C@H]2OCCCC[C@@H](C)Oc3ccc(NS(=O)(=O)c4cn(C)cn4)cc3C(=O)N([C@H](C)CO)C[C@H]2C)cc1	-13.7	/	/	/	/	/	/
COc1ccc(S(=O)(=O)N2CCc3ccccc32)cc1[N+](=O)[O-]	1.7	26.2	4.4	11.9	-2.9	11.0	/
CCc1ccc2c(c1)Sc1ccccc1CC2N1CCN(C)CC1 (stereo unspecified)	4.1	43.9	-16.3	55.2*	/	10.4	77.5*
COc1ccc(-c2cc(C(=O)N(C)Cc3cccc(OC)c3OC)c3ccccc3n2)cc1OC	-7.2	48.7	-14.4	55.1*	-1.2	9.2	56.2*
C[C@H](CO)N1C[C@H](C)[C@@H](CN(C)C(=O)Nc2ccc3c(c2)OCO3)OCc2ccccc2-c2ccccc2C1=O	-3.5	/	/	/	/	/	/
CC(C)NC(=O)N[C@@H]1CC[C@@H](CCn2cc(-c3ccc(F)cc3)nn2)O[C@H]1CO	2.5	/	/	/	/	/	/
Cc1ccc2nc(N(CCN(C)C)C(=O)/C=C/c3cccs3)sc2c1	/	31.9	-18.9	14.9	3.4	-0.3	/
COCCNc1nc(Oc2cccc(F)c2)c2sccc2n1	-12.1	/	-13.7	7.5	/	33.3	/
CC(C)CC(N)c1csc(NC(=O)Nc2ccccc2C(C)C)n1 (stereo unspecified)	1.4	/	-7.5	71.8*	/	9.2	84.1*
COC(=O)C(C(=O)Nc1ccccc1C)C1CCCC1 (stereo unspecified)	/	25.6	-5.1	13.3	0.9	-8.4	/
Cc1ccc(S(=O)(=O)N[C@H]2C=C[C@@H](CC(=O)N3CCC(Cc4ccccc4)CC3)O[C@H]2CO)cc1	-35.3	/	/	/	/	/	/
CC(C)C#Cc1cnc2c(c1)C(=O)N([C@@H](C)CO)C[C@H](C)[C@H](CN(C)C(=O)Cc1ccccn1)O2	5.0	/	/	/	/	/	/
O=C(Nc1nc(-c2ccc3ccccc3c2)cs1)c1ccc(N2C(=O)CCC2=O)cc1	5.1	36.6	-12.1	55.8*	2.6	18.0	17.2
COC(=O)Cn1c2ccc(C)cc2c2nc3ccccc3nc21	-18.8	-2.3	9.6	12.2	-1.9	-11.0	/
SMILES	LGR2 antag	Mdm2 MdmX PPI	KKLEB cytotox	Peg3 prom inh-1	HSP90 inh	CF NFkB inh	Peg3 prom inh-2
CC(NC(=O)c1ccc([N+](=O)[O-])o1)C12CC3CC(CC(C3)C1)C2 (stereo unspecified)	14.7	43.9	-70.3*	86.2*	2.4	99.6*	76.7*
CCCc1nc(SCC(=O)N2CCCc3ccccc32)c2c(=O)n(C)c(=O)n(C)c2n1	/	42.9	17.2	53.3*	1.7	8.9	46.4*
COc1cccc(-c2cccc(-c3nc(C(=O)NCc4ccc(Oc5ccccc5)cc4)cc4c3[C@H](CCO)N(S(=O)C(C)(C)C)C4)c2)c1 (stereo partly specified)	13.0	/	-25.5	73.1*	/	17.9	21.3
CCOC(=O)CNC(=O)c1ccc(C#CC2(O)CCCCC2)cc1	12.1	14.4	1.1	-36.4	-4.8	-4.7	/
CC(C)C(=O)NC(=S)Nc1ccccc1N1CCN(C(=O)c2ccccc2)CC1	18.2	35.1	-23.4	58.0*	-0.5	8.4	40.3*
CCCCCCCn1c(=N)n(CC(O)c2ccco2)c2ccccc21 (stereo unspecified)	-7.3	/	-2.3	80.3*	3.0	4.7	90.7*
CCCCCCCCOC(=O)c1cc([N+](=O)[O-])c(Sc2ncnc3nc[nH]c23)c([N+](=O)[O-])c1	/	/	-8.7	82.7*	/	1.7	72.7*
c1ccc(N/N=C(\Cc2ncc[nH]2)c2ccccc2)cc1	-3.1	14.5	-6.4	-6.2	4.2	6.1	/
Cc1cc(C)cc(NS(=O)(=O)c2ccc3[nH]cc(C(=O)NCc4ccco4)c(=O)c3c2)c1	/	33.1	-0.2	55.0*	2.6	-9.6	71.3*
CCCNC(=O)N(C)C[C@H]1Oc2ncc(-c3ccc(C(=O)N(C)C)cc3)cc2C(=O)N([C@H](C)CO)C[C@@H]1C	-6.4	/	/	/	/	/	/
COc1ccc(NC(=O)c2cc3ccccc3oc2=O)cc1	76.4*	/	-19.8	55.4*	/	-25.9	33.7
CCN(CC)c1ccc(C(=C2C=CC(=[N+](CC)CC)C=C2)c2ccccc2)cc1	105.0*	/	-86.3*	95.9*	/	85.0*	98.6*
COc1ccccc1OCC(=O)NNC(=O)C1CCN(c2ncnc3sc(C)c(C)c23)CC1	-11.4	31.7	-18.3	39.6	/	0.4	/
COc1cccc(Cn2cccc(NC(=O)Nc3ccccc3C)c2=O)c1	5.4	25.7	12.7	7.5	1.0	-9.0	/
CN1C/C(=C/c2ccccc2[N+](=O)[O-])C(=O)/C(=C\c2ccccc2[N+](=O)[O-])C1	-45.3	/	2.7	95.9*	/	-14.2	99.5*
CN(C)c1ccc(/C=C/c2ccc3ccccc3n2)cc1	92.6*	/	-79.7*	88.5*	83.6*	-30.2	67.9*
COc1cccc(CNC(=O)C[C@@H]2CC[C@H](NC(C)=O)[C@H](CO)O2)c1	5.4	/	/	/	/	/	/
CC(/C=C/c1ccccc1)=N/NC(=O)c1cc([N+](=O)[O-])cc([N+](=O)[O-])c1	6.9	/	3.7	50.5*	-3.0	16.8	50.8*
Cc1[nH]nc2c1C(c1ccco1)C(C#N)=C(N)O2 (stereo unspecified)	-23.9	-2.1	-3.1	-3.5	-3.0	5.0	/
